How the values were obtained:
Experiment in all cases: log2 ratio of Biotin-Ahx-Ub-VS probe labelling (fragment/DMSO); higher = less target engagement (more negative = stronger competition), active = hit call of the paper (q ≤ 0.05, log2 ratio ≤ -1)
Settings in all cases: compound concentration: 200 uM; treatment time: 3 h
USP34 = USP34 (UniProt Q70CQ2)
In short: (§1)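 Labelling with Biotin-Ahx-Ub-VS (0.5 µM final, 1 h) followed a 3 h triplicate treatment of HEK293T lysate (495 µg per sample, Tris/CHAPS/IGEPAL buffer with protease inhibitors) with fragment at 200 µM or vehicle. Labelled DUBs were NeutrAvidin-enriched, digested with LysC and trypsin, and run by diaPASEF LC-MS/MS. The values, average log2 fragment/vehicle ratios by unpaired t-test, come from global-median-normalised Spectronaut label-free quantities. Proteins with ≥2 unique peptides were used.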

USP36 = target: T1, USP36 (UniProt Q9P275)
T1 sequence (whole entry): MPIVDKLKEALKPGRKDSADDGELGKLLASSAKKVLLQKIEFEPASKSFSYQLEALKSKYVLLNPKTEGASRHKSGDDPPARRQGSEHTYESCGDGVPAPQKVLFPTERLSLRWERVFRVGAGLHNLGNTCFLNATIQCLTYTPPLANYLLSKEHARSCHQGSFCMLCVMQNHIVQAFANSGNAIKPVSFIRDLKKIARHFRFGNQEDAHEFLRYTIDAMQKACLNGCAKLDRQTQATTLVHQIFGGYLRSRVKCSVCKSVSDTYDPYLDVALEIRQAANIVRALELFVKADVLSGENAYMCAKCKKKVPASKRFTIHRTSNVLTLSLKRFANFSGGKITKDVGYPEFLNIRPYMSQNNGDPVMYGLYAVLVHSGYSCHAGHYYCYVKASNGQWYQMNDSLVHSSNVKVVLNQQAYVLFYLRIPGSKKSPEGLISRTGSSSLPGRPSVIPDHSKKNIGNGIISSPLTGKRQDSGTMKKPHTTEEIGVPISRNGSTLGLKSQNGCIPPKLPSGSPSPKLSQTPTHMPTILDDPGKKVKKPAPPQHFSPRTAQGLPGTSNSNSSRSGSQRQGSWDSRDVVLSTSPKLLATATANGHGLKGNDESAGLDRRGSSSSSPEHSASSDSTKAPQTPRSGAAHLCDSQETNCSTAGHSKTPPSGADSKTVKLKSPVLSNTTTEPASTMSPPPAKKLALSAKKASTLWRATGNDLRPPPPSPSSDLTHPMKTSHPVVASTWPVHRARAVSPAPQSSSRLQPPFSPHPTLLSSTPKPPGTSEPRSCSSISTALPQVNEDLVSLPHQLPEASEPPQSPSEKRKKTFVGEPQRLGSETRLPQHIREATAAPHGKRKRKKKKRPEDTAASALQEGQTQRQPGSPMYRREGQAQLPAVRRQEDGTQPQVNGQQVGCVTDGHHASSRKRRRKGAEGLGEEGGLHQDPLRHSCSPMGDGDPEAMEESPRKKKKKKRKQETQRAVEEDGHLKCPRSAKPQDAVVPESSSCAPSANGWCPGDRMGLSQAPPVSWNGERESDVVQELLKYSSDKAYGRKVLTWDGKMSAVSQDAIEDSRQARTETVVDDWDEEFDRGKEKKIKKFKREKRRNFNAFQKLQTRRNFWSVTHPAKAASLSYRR
In short: as §1

USP38 = target: T2, USP38 (UniProt Q8NB14)
T2 sequence (whole entry): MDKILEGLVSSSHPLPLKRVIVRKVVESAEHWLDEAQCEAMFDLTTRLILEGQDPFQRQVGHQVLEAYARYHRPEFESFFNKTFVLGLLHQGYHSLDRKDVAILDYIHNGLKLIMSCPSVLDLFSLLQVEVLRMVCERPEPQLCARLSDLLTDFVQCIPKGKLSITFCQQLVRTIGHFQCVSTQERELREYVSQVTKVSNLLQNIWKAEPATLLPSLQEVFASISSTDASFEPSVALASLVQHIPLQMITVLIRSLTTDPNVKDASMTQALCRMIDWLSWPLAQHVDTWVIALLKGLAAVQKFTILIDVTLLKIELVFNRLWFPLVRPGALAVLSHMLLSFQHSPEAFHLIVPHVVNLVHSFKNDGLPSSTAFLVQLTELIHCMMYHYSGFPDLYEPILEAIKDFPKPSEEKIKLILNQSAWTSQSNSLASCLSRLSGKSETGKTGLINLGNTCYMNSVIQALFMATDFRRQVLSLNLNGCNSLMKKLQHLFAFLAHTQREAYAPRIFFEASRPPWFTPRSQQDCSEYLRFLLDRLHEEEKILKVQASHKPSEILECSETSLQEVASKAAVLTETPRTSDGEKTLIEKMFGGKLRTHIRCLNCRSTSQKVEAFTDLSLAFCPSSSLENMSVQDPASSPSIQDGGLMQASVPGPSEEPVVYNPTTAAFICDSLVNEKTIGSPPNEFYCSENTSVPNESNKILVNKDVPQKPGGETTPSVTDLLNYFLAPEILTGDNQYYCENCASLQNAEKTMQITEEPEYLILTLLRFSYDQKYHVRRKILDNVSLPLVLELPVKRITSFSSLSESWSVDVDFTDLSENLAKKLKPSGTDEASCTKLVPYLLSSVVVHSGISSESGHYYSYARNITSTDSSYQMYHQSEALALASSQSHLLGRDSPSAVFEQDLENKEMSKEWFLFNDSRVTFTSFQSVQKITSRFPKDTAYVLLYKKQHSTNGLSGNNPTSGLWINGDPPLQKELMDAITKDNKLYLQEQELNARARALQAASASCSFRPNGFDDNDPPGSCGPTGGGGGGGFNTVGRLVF
In short: as §1

USP39 = target: T3, USP39 (UniProt Q53GS9)
T3 sequence (whole entry): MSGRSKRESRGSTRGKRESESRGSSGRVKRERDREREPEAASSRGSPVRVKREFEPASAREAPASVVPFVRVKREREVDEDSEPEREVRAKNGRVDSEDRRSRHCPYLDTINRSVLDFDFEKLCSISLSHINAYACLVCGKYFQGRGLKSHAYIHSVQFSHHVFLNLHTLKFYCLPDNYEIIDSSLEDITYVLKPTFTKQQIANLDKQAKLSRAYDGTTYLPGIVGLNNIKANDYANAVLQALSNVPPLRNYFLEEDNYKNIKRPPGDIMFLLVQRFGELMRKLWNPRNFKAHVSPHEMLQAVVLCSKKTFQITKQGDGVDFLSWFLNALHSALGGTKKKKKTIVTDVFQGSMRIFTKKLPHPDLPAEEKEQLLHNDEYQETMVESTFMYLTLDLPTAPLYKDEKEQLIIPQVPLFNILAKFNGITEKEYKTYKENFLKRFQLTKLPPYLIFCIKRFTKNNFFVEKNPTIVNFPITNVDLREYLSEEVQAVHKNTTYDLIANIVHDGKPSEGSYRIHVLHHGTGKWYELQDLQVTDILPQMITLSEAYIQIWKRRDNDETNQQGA
In short: as §1

USP4 = target: T4, USP4 (UniProt Q13107)
T4 sequence (whole entry): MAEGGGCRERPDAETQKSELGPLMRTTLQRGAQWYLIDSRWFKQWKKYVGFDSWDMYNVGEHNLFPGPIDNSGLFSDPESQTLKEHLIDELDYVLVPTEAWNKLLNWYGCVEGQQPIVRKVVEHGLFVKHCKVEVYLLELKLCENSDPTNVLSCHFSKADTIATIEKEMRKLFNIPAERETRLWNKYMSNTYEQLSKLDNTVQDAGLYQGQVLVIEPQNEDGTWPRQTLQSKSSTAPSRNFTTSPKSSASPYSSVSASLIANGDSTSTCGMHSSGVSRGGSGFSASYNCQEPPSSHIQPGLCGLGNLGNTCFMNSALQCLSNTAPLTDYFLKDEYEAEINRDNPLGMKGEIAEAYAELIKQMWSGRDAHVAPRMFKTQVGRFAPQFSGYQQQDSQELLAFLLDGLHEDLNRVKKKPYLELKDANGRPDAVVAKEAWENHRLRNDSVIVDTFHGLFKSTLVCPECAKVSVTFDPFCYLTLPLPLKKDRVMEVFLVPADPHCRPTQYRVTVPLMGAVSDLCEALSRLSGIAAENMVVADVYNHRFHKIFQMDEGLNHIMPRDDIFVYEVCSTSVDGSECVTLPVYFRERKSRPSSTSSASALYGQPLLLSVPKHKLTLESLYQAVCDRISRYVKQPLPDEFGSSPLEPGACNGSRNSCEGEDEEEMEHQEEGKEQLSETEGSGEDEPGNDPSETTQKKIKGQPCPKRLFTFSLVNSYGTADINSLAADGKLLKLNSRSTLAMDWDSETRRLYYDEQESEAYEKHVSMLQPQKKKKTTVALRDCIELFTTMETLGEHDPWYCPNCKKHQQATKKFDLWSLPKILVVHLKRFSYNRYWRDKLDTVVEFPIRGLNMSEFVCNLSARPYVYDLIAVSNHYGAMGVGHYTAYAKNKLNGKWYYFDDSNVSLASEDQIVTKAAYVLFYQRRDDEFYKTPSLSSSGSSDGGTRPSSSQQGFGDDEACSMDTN
In short: as §1

Measured: log2 ratio of Biotin-Ahx-Ub-VS probe labelling

USP34, sequence (Q70CQ2 whole entry, the tested form may be a part): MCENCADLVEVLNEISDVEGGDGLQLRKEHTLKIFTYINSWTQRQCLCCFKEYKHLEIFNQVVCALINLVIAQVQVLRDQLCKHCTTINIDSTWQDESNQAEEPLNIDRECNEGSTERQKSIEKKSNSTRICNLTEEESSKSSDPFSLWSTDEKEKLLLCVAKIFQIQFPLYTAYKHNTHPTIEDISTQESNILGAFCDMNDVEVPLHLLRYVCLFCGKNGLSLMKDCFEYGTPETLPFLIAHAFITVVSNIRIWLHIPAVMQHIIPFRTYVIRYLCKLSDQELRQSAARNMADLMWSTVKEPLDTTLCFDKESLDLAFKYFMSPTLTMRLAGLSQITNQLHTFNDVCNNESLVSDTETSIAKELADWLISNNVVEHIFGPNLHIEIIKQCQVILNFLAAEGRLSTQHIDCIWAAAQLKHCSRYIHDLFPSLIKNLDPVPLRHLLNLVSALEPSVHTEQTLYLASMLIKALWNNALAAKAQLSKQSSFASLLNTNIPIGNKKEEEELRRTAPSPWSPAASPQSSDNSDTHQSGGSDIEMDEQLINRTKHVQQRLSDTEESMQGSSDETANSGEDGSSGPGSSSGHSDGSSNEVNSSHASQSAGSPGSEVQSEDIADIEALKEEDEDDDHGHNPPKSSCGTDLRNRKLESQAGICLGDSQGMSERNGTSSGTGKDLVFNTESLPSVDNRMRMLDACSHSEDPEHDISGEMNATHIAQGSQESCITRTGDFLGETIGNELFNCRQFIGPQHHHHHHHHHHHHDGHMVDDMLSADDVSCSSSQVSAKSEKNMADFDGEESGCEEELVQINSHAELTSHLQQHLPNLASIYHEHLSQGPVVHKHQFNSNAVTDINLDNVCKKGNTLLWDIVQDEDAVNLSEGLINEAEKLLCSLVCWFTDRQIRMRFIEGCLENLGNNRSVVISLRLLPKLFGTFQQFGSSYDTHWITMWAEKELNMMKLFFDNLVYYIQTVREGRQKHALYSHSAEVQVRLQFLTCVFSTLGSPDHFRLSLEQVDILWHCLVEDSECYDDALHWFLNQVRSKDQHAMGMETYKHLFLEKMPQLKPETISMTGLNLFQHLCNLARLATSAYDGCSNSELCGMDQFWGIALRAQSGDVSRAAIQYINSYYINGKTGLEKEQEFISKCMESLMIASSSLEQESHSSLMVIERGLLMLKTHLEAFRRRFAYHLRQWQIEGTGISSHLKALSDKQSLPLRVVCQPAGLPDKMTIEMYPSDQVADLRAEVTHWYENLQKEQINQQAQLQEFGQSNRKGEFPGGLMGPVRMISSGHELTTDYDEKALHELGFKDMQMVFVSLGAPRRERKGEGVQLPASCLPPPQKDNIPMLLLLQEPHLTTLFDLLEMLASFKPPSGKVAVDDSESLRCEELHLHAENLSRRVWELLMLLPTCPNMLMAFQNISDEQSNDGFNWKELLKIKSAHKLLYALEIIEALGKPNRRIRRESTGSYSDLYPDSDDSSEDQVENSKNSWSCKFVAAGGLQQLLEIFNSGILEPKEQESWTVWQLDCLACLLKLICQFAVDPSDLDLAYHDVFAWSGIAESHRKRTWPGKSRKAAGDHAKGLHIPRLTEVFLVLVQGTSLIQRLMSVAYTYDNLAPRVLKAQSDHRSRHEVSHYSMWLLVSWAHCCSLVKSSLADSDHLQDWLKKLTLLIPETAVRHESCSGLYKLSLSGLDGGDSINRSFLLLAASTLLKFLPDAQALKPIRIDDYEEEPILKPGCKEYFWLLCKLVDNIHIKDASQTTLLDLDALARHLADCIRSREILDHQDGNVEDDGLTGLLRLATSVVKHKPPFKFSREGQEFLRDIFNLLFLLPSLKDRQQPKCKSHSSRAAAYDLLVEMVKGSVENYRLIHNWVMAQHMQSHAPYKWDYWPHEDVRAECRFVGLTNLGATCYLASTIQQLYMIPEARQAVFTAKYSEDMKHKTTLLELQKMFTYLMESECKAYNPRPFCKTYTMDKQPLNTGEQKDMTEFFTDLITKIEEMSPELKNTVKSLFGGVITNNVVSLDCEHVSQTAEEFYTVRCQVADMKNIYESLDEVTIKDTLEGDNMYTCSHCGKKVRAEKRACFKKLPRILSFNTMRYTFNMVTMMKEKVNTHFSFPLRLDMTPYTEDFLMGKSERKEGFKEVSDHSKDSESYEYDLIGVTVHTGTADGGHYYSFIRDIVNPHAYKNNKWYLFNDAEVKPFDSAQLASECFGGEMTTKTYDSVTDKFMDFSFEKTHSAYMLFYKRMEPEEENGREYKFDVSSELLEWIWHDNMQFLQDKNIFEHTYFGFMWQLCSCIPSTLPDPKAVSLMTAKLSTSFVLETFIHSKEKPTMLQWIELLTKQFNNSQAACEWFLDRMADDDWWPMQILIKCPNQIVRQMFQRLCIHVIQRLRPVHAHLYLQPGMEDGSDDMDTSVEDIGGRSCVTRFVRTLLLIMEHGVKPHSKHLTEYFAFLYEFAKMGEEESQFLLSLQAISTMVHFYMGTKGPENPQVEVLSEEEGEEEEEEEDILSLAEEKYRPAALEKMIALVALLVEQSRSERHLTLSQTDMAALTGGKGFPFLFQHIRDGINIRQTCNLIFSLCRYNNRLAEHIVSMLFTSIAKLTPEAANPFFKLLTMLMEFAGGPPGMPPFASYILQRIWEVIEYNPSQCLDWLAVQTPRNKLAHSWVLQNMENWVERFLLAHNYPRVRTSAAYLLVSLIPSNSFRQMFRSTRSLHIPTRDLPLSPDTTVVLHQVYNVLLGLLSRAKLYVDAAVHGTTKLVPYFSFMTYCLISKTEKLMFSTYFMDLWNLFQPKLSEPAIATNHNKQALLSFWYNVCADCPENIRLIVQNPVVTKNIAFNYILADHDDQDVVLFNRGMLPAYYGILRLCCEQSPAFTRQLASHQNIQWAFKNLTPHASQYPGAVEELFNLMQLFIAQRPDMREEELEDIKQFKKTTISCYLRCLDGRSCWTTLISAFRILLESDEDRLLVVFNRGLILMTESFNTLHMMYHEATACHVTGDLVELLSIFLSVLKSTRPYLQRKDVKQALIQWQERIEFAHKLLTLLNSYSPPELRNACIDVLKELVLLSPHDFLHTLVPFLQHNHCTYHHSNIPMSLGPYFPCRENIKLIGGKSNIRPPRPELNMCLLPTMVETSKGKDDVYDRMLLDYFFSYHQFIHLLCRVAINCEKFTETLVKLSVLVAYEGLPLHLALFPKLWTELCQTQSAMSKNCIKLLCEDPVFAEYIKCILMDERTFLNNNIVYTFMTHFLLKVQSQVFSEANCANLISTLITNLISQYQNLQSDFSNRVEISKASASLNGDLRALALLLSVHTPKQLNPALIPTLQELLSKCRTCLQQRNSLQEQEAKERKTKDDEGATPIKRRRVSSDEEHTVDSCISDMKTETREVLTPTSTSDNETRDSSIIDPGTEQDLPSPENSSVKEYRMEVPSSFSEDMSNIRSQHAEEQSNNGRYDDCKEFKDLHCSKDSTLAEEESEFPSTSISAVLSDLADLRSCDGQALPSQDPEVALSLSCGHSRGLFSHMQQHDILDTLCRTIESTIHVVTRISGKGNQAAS

O=C(CCl)N1CCCCC12CCOCC2
inactive: USP34 -0.284 | USP36 -0.239 | USP38 -0.4 | USP39 -0.243 | USP4 -0.266

From the supplement of paper PMC11732987, “Enantioselective OTUD7B fragment discovery through chemoproteomics screening and high-throughput optimisation” (Communications Chemistry, 2025)
